# Measurements as given in PubChem BioAssay (EPA / NIEHS).
# Values joined by “and” are separate entries in the source; they are usually repeats but may differ in a detail not shown here. Equal entries are not always repeated. Some structures have more than one record in an assay (separate samples or runs), and their calls can disagree. Active and inactive are the calls of the source. How the source made its calls: active means hit-call score of the fitted dose curve at least 0.9, where 1 is the maximum; inactive means score below 0.9.
# Read-out: Interleukin-1 alpha (IL1a), IL1A (gene 3552)
# Assay: BSK_BE3C_IL1a: BioMAP Diversity Plus: BE3C Assay for Interleukin-1 alpha (IL1a) Biomarker Activity (AID 2283016)
# Settings: primary human bronchial epithelial cells; actives raise or lower the signal
# Protocol: BSK_BE3C is a cell-based, multiplexed-readout assay that uses bronchial epithelial cell, a human lung primary cell, with measurements taken at 24 hours after chemical dosing in a 96-well plate.BSK_BE3C_IL1a is an assay component measured in the BSK_BE3C assay. It measures IL-1a antibody related to regulation of gene expression using ELISA technology.Data from the assay component BSK_BE3C_IL1a was analyzed into 1 assay endpoint. This assay endpoint, BSK_BE3C_IL1a, was analyzed with bidirectional fitting relative to DMSO as the negative control and baseline of activity. Using a type of binding reporter, gain or loss-of-signal activity can be used to understand changes in the signaling as they relate to the gene IL1A. Furthermore, this assay endpoint can be referred to as a primary readout, because this assay has produced multiple assay endpoints where this one serves a signaling function. To generalize the intended target to other relatable targets, this assay endpoint is annotated to the cytokine intended target family, where the subfamily is interleukins.
# The levels of cell surface (or secreted, indicated by the prefix "s") biomarker endpoints were measured by ELISA. Overt cytotoxicity to cells in confluent adherent cultures (all systems other than the BT system) was assessed by measuring total protein levels using sulforhodamine B (SRB) staining in parallel cultures at the time of biomarker measurements, indicated as SRB endpoints. For proliferation assays for adherent cell types, individual cell types are cultured at sub-confluence and relative cell numbers quantified by SRB staining at time points optimized for each system (48 h: 3C and CASM3C systems; 72 h: BT and HDF3CGF systems; 96 h: SAg system). SRB was performed by staining cells with 0.1% SRB after fixation with 10% TCA and reading wells at 560 nm.Viability and proliferation of PBMC (T cells) was quantified by Alamar Blue reduction for the SAg and BT systems. For PBMC viability (referred to as PBMC Cytotoxicity within the assay endpoint names), cells were plated (75,000/well in a 96-well plate) and then chemical samples added for 1 h before addition of activators, SEB and TSST-1 (20 ng/mL final concentration each). Cells were incubated for 90 h. Then, Alamar Blue (20 uL/well) (Invitrogen, Cat DAL1100) was added for 6 h, and the plates were read with a fluorescence microplate reader at 546/580 nm (excitation/emission). For PBMC proliferation, cells were plated and activated as above but incubated for only 16 h prior to addition of Alamar Blue. Plates were read after 6 h.
SMILES,outcome,AC50
OCC(F)(F)C(F)(F)C(F)(F)C(F)(F)C(F)(F)C(F)(F)CO,inactive,
CC(C)(C)c1cc(CCC(=O)NCCCCCCNC(=O)CCc2cc(C(C)(C)C)c(O)c(C(C)(C)C)c2)cc(C(C)(C)C)c1O,inactive,
OC(O)C(F)(F)C(F)(F)F,inactive,
Brc1nc2ccccc2s1,inactive,
NCC(F)(F)C(F)(F)C(F)(F)C(F)(F)C(F)(F)C(F)(F)C(F)(F)C(F)(F)F,inactive,
Cc1ccc(S(=O)(=O)C(I)I)cc1,,5.63 µM (active)
OCC(F)(F)C(F)(F)C(F)(F)CO,inactive,
O=C(Cl)C(F)(F)C(F)(F)C(F)(F)C(F)(F)C(F)(F)C(F)(F)C(F)(F)F,inactive,
NC(=O)C(F)(F)C(F)(F)C(F)(F)C(F)(F)C(F)(F)C(F)(F)C(F)(F)F,inactive,
O=C(O)C(F)(F)C(F)(F)C(F)(F)OC(F)(C(F)(F)F)C(F)(F)F,inactive,
NS(=O)(=O)C(F)(F)C(F)(F)C(F)(F)C(F)(F)C(F)(F)C(F)(F)F,inactive,31.6 µM (active)
C=C(C)C(=O)OCC(F)(F)C(F)(F)C(F)(F)C(F)F,inactive,
CN(C(=O)C(F)(F)C(F)(F)C(F)(F)F)[Si](C)(C)C,inactive,
OCCCC(F)(F)C(F)(F)C(F)(F)C(F)(F)C(F)(F)C(F)(F)C(F)(F)C(F)(F)F,,46.9 µM (active) and 39.5 µM (active)
O=S(=O)(OCC(F)(F)F)C(F)(F)C(F)(F)C(F)(F)C(F)(F)F,inactive,
CCOC(C=C(C)CCC=C(C)C)OCC,,3.97 µM (active)
OCCCCC(F)(F)C(F)(F)C(F)(F)C(F)(F)F,inactive,
CO[Si](C)(CCC(F)(F)C(F)(F)C(F)(F)C(F)(F)C(F)(F)C(F)(F)F)OC,inactive,
Cc1cc(O)c(C(C)(C)C)cc1C(C)(C)C,,4.77 µM (active)

SMILES,outcome,AC50
OCC(F)(F)C(F)(F)C(F)(F)C(F)(F)C(F)(F)C(F)(F)C(F)(F)C(F)(F)CO,inactive,30 µM (active)
O=S(=O)(Cl)C(F)(F)C(F)(F)C(F)(F)C(F)(F)C(F)(F)C(F)(F)C(F)(F)C(F)(F)F,,46.4 µM (active) and 47.1 µM (active)
FC(F)(F)C(F)(F)C(F)(F)CC1CO1 (stereo not given),inactive,
CCN(CC)c1ccc(C=O)cc1,inactive,
C[C@]12CC[C@H]3C(=CCc4cc(O)ccc43)[C@@H]1CCC2=O,inactive,
CCN(CCO)S(=O)(=O)C(F)(F)C(F)(F)C(F)(F)C(F)(F)C(F)(F)C(F)(F)C(F)(F)C(F)(F)F,,45.7 µM (active) and 19.5 µM (active)
NC(=O)C(F)(F)C(F)(F)C(F)(F)C(F)F,inactive,
O=C1C=CC(=O)N1c1ccc(Cc2ccc(N3C(=O)C=CC3=O)cc2)cc1,,3.26 µM (active)
C[Si](Cl)(Cl)CCC(F)(F)C(F)(F)C(F)(F)C(F)(F)C(F)(F)C(F)(F)F,inactive,
FC(F)(F)C(F)(F)C(F)(F)C(F)(F)C(F)(F)C(F)(F)C(F)(F)CCI,inactive,
CCN(CC)c1ccc(N=Nc2ccccc2)cc1,,20 µM (active)
Nc1cc([N+](=O)[O-])cc(Cl)c1O,inactive,
CC(C)CCCC(C)CCO (stereo not given),,30.6 µM (active)
CC1=CC2C3C=CC(C3)C2C1C (stereo not given),inactive,
C=CC(=O)OCCC(F)(F)C(F)(F)C(F)(F)C(F)(F)F,inactive,
COC(F)(C(F)F)C(F)(F)F (stereo not given),inactive,
CCN=C1C=CC(=C(c2ccc(N(CC)CC)cc2)c2ccc(N(CC)CC)cc2)c2ccccc21,,1.99 µM (active) and 1.72 µM (active)
CNS(=O)(=O)C(F)(F)C(F)(F)C(F)(F)C(F)(F)C(F)(F)C(F)(F)C(F)(F)C(F)(F)F,inactive,
NC(=O)C(F)(F)C(F)(F)C(F)(F)F,inactive,
